High-throughput results from PubChem.
Tau fluor counter – counter-screen for tau fibril formation inhibitors; tau K18 P301L Alexa594 fluorescence, heparin fibrillization; AID 1463; 0.93% of 280,000 active; Potency, µM (series often up to 57.7 µM), without a hit: at the top dose activity change, negative = decrease; also: potency is read from the fitted curve at half-maximal effect; nearly all actives have a fitted effect of over 55% in size
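Human tau K18 P301L (15 uM unlabeled, 0.24 uM Alexa 594-labeled) in 100 mM sodium acetate pH 7 with 20 uM heparin, 6 hr at 37 C. ThT 30 uM added, 1 hr ambient; Alexa 594 FP and total fluorescence read at 555/632 nm.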
Sfp PPTase inh – blocks B. subtilis Sfp PPTase activity. Q9F4F7. Biochemical Sfp PPTase activity, qHTS. Potency, µM, inactives show largest response in the series, negative = inhibition, most hits filed as inhibitors. 3.5% of 310,000 active. AID 1490;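 also: the enzyme is Sfp with the accession as filed and its product quenches rhodamine fluorescence; potency is read from the fitted curve at half-maximal effect; 0% = enzyme reaction without inhibitor and -100% = no enzyme wells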
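After 15 min at room temperature with compound, 15 nM Sfp received 5 uM rhodamine-CoA plus 12.5 uM BHQ-2-ybbR (50 mM Hepes pH 7.6, 10 mM MgCl2). Rate came from the fluorescence difference over 30 min, ex 525/em 598 nm.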
Tau fibril FP – blocks human tau fibril formation measured by polarization | AID 1468 | P10636 | Potency, µM (titrated, usually from 57.7 µM), for the others: at the top dose activity, negative = inhibition, hits mostly inhibitors | 0.39% of 280,000 active | K18 P301L tau heparin fibrillization, Alexa594 FP, 6 h; also: potency is read from the fitted curve at half-maximal effect; nearly all actives have a fitted effect of over 55% in size
Target sequence (P10636 561-689 P618L limits assumed): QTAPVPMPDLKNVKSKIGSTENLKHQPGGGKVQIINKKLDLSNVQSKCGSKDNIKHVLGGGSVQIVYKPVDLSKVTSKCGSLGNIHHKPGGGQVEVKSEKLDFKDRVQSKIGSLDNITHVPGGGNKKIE
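Steps: dispense K18 P301L tau (15 uM plus 0.24 uM Alexa 594 tracer, final) in pH 7 sodium acetate; add compound; add heparin (20 uM final); incubate 6 hr, 37 C; add ThT (30 uM final); after 1 hr ambient, read FP.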
Tau fibril ThT – tau fibrillization inhibition (ThT binding). recombinant tau K18 P301L (four-repeat tau fragment), heparin-induced fibrillization, ThT fluorescence. Potency, µM (titrated, usually from 57.4 µM), without a hit: at the top dose activity, negative = inhibition, actives largely listed as inhibitors. 2.1% of 270,000 active; also: potency is read from the fitted curve at half-maximal effect; nearly all actives have a fitted effect of over 55% in size
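Tau K18 P301L fragment (15 uM unlabeled plus 0.24 uM Alexa 594-labeled) in 100 mM sodium acetate pH 7 with compound, fibrillization induced by 20 uM heparin for 6 hr at 37 C. Thioflavin T (30 uM) added, fluorescence read after 1 hr (ex 450, em 510 nm).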
FBPA coupling cs – coupling enzyme interference in Giardia aldolase counter-screen; coupling enzyme system counterscreen, AmpLite Red fluorescence; activity change, negative = inhibition, % at 58.2 µM, hits read low; 0.67% of 290,000 active; AID 2472; in the data active = activity change below about -30%
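Counterscreen of the coupled detection system alone, without aldolase: glyceraldehyde-3-phosphate coupling enzymes plus AmpLite Red readout. Compounds at 57.5 uM final, 10 min RT preincubation, 20 min RT reaction, fluorescence 525/598 nm.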
Active calls of the source: *; ? = inconclusive; . = no result given; [ ] = another dose, or the depositor's remark. A selection: hits, their analogues and other compounds. The true share with any hit is near 5.2%. Unless noted, calls follow the shape of the dose curve; as a rule, active = well fitted curve in the direction sought with a large enough effect; inconclusive = small, poorly fitted or top-dose-only effect, or another doubt; inactive = no such curve, though single readings can be large; an effect the other way counts as inactive or inconclusive. Unless noted, % is scaled to controls: 0 for no effect and ±100 for the full control effect.

SMILES	Tau fluor counter	Sfp PPTase inh	Tau fibril FP	Tau fibril ThT	FBPA coupling cs
Cc1ccc(NC(=S)NNc2ccc([N+](=O)[O-])cc2S(=O)(=O)Nc2ccccc2C(=O)O)cc1C	?	40µM*	?	7.9µM*	0
COc1ccc(N=N/C(=C\O)C(=O)c2cccs2)cc1	?	-10%	4%	13µM*	-1
CCOC(=O)c1c(-c2ccccc2)csc1NC(=O)c1cc(-c2cccc(OC)c2)on1	-17%	.	?	32µM*	.
COc1ccc(C(=O)O)cc1NC(=S)NC(=O)c1ccc(-c2ccc(Cl)cc2)o1	?	?	-15%	?	4
Cn1c(=O)c2c(nc(Br)n2CCCc2ccccc2)n(C)c1=O	0%	?	-2%	4%	-2
COC(=O)C(C(=O)OC)C1O[C@@]23COCCC2(C)C3c2ccccc21 (some centres undefined)	-22%[11.6 µM]	7%	4%[11.6 µM]	-20%[11.5 µM]	-2
N#C/C(=C\c1ccc(O)c([N+](=O)[O-])c1)C(=O)NCc1ccccc1	-9%	-19%	9%	16µM*	18
O=C(O)c1cc(-c2ccc(/C=N/Nc3ccc(Cl)cc3)o2)ccc1Cl	11µM*[quencher]	-21%	2%	8.9µM*	-8
COc1cccc(CN2CCN(Cc3cc(OC)c(OC)cc3OC)CC2)c1	.	56µM*	.	.	1
NC(=S)N/N=C/c1c(O)ccc2ccccc12	?	8%	7%	.	-6
C=CCc1cccc2cc(C(=O)Nc3ccc(S(=O)(=O)Nc4nnc(CC)s4)cc3)c(=O)oc12	-4%	79µM*	5%	?	5
CC1(C)C[C@@H]1C(=O)N/C(=C\CCCCSC[C@H](N)C(=O)O)C(=O)O	.	79µM*	.	.	.
COc1ccc(-c2nsc(SCC(=O)Nc3cc(C)on3)n2)cc1	-4%	16µM*	-8%	-8%	0
COc1ccc(C(c2c[nH]c3ccccc23)c2c[nH]c3ccccc23)cc1O	14µM*[quencher]	-8%	?	?	-4
CCCCNC(=S)Nc1cccc2cnccc12	-7%	-17%	3%	-9%	-18
CC(=O)c1ccc(NC(=O)c2ccc3nc(-c4ccco4)c(-c4ccco4)nc3c2)cc1	?	13µM*	-14%	13µM*	-30*
C=CCN1C(=O)/C(=C2/Sc3ccccc3N2CCCS(=O)(=O)O)SC1=S	-10%	45µM*	1%	?	0
CCOC(=O)c1nn(-c2ccc(F)cc2)c(=O)c(C#N)c1C	.	4%	.	.	1
Nc1[nH]n2c(=O)cc(-c3ccccc3)nc2c1N=Nc1ccccc1	?	12%	16%	5µM*	0
COc1ccccc1CNC(=O)C(CC(C)C)N1Cc2ccccc2C1=O (centres undefined)	-5%	.	0%	-4%	.
COC(=O)c1ccc(-n2nnc(-c3nc(-c4ccc5c(c4)OCO5)no3)c2C)cc1	-11%	.	-4%	?	.
CCOC(=S)NC(=O)c1sc2ccccc2c1Cl	-9%	45µM*	5%	?	0
O=C(/C=C/c1ccccc1F)c1cccc([N+](=O)[O-])c1	?	2.8µM*	19%	?	1
CCOc1ccc(N=C2Sc3nc4ccc(C)cc4cc3CN2CCOC)cc1	?	?	7%	?	1
O=C(CC1N=C2c3ccccc3N=C(SCc3cccc(F)c3)N2C1=O)NCc1ccc2c(c1)OCO2 (centres undefined)	-13%	.	0%	?	.
SMILES	Tau fluor counter	Sfp PPTase inh	Tau fibril FP	Tau fibril ThT	FBPA coupling cs
Cc1nc2ccc(NC(=O)NCCO)cc2s1	-9%	2%	4%	-9%	-5
OCCN1CCN(C(c2ccccc2Cl)c2sc3nc(-c4ccco4)nn3c2O)CC1 (centres undefined)	-4%	.	?	0%	.
CCOC(=S)SCC(=O)Nc1nccs1	-11%	71µM*	-10%	?	1
O=C(CSc1n[nH]c(-c2ccccc2Cl)n1)N1CCN(c2ccccc2)CC1	-13%	.	10%	-16%	.
CCN(CC)c1cc(C)c2cc(NC(=O)c3cccc(OC)c3OC)ccc2n1	?	.	14%	?	.
COc1ccc(Nc2ccc3cc(S(=O)(=O)N4CCCC4)ccc3n2)cc1Cl	2.8µM*[quencher]	.	7%	?	.
COc1ccc(C2CC(c3cccs3)=Nc3ccccc3S2)cc1 (centres undefined)	-3%	22µM*	7%	-6%	0
O=C1S/C(=C\C=C\c2ccco2)C(=O)N1c1ccccc1	?	?	?	14µM*	2
CC(=O)C(Sc1nccc(-c2cccs2)n1)C(C)=O	-3%	?	-5%	-3%	-51*
CSCCOC(=O)C1=C(C)Nc2ccc(C)cc2S1	?	50µM*	10%	?	-6
O=C(CN1CCCC1)Nc1ccccc1Sc1ccc(Cl)cc1	-8%	79µM*	2%	-11%	-8
COCCc1nn2c(=O)cc(COC(=O)c3ccc4c(c3)OCO4)nc2s1	-7%	.	6%	-9%	.
O=C(Nc1ccccn1)c1cccs1	1%	-3%	-4%	11%	-3
O=C(c1ccccc1)c1cc(Cl)ccc1N1C(=O)C=CC1=O	-1%	3.2µM*	-9%	11%	-1
O=C(Nc1ccccc1)Nc1cc(OCC(F)(F)F)cc(OCC(F)(F)F)c1	?	7%	11µM*	-15%	-5
CSCC[C@H](NC(=O)[C@H](CC(C)C)NC(=O)[C@@H]1CCCN1C(=O)[C@H](Cc1ccccc1)NC(=O)[C@H](Cc1ccccc1)NC(=O)[C@H](CCC(N)=O)NC(=O)[C@H](CCC(N)=O)NC(=O)[C@@H]1CCCN1C(=O)[C@H](CCCCN)NC(=O)[C@@H]1CCCN1C(=O)[C@@H](N)CCCN=C(N)N)C(N)=O	.	1%	.	.	2
COc1cc(OC)c(N(C)C(=O)c2nn(C)c3c2CSc2ccccc2-3)cc1Cl	1%	.	-2%	10%	.
Cc1cccc(-n2c3c(cc(-c4nc(-c5ccc(Cl)cc5)cs4)c2=O)C(=O)CC(C)(C)C3)c1	-7%	.	-11%	3%	.
Cc1ccc2nc(NC(=O)C3CCN(S(=O)(=O)c4cc([N+](=O)[O-])ccc4Cl)CC3)sc2c1	?	-3%	6%	?	-1
Cc1ccc(Cc2c(C)nc3nc(SCC(=O)NC4CCC(C)CC4)nn3c2C)cc1 (centres undefined)	4%	.	11%	0%	.
Cc1ccc(/C=N\NC(=O)Cc2cccn2C)o1	-15%	40µM*	-7%	?	-1
CC(=O)Nc1c(C)nn(-c2ccccc2)c1N1CCC(C(=O)Nc2ccccc2F)CC1	1%	.	-2%	6%	.
CCOc1cc(/C=C2/C(=O)N(c3ccccc3)N=C2C)ccc1OC(=O)c1ccco1	?	?	-6%	?	-13
NC(=S)N/N=C/c1coc2cc(Br)ccc2c1=O	?	0%	-12%	16µM*	0
Cc1ccc(N2C(=O)C(Cl)=C(Nc3c(C)n(C)n(-c4ccccc4)c3=O)C2=O)cc1	-27%	?	?	28µM*	4
COc1ccccc1CNC(=O)c1c(N)n(CCCN2CCOCC2)c2nc3ccccc3nc12	?	56µM*	-8%	25µM*	-26
